The record followed here is PubChem BioAssay (EPA / NIEHS).

SMILES strings stand for the structures. Activity calls are given as the source filed them. The calls were made as follows: active = hit-call score of the fitted dose curve at least 0.9, where 1 is the maximum; inactive = score below 0.9.

The term AC50 denotes the concentration at which the activity in the assay is half-maximal.

The nature of the assay: APR_HepG2_MitoMembPot_24hr: Apredica 24-hour HepG2 Assay for Mitochondrial Membrane Potential (AID 2282911). To be noted: imaging, actives raise or lower the signal. The protocol: APR_HepG2_24hr is a cell-based, multiplexed-readout assay that uses HepG2, a human liver cell line, with measurements taken at 24 hours after chemical dosing in a 384-well plate.APR_HepG2_MitoMembPot_24hr is one of 10 assay component(s) measured or calculated from the APR_HepG2_24hr assay. It is designed to make measurements of dye binding, a form of membrane potential reporter, as detected with fluorescence intensity signals by HCS Fluorescent Imaging technology.Data from the assay component APR_HepG2_MitoMembPot_24hr was analyzed into 1 assay endpoint. This assay endpoint, APR_HepG2_MitoMembPot_24hr, was analyzed with bidirectional fitting relative to DMSO as the negative control and baseline of activity. Using a type of membrane potential reporter, gain or loss-of-signal activity can be used to understand changes in the signaling. Furthermore, this assay endpoint can be referred to as a primary readout, because this assay has produced multiple assay endpoints where this one serves a signaling function. To generalize the intended target to other relatable targets, this assay endpoint is annotated to the cell morphology intended target family, where the subfamily is organelle conformation.
Cells were treated with dimethyl sulfoxide (DMSO) as a solvent control at a final concentration of 0.5% v/v or with compounds in DMSO with a resulting final DMSO concentration of 0.5% v/v. Compound treatment was done at concentrations of 0.39, 0.78, 1.56, 3.12, 6.24, 12.5, 25, 50, 100, and 200 uM in duplicate on each plate. Cells were treated with compounds for 1, 24, or 72 hr. Carbonyl […] m-chloro-phenylhydrazone (CCCP) and taxol were used as positive controls for mitochondrial function and cytoskeletal stability, respectively; DMSO served as the negative control for this experiment. Cells were fixed by the direct addition of 50 uL formaldehyde in Hank's Balanced Salt Solution (HBSS) to a final concentration of 3.7%. After incubation in the fixation medium for 30 min at room temperature (293-298 K), cells were rinsed twice with HBSS and treated with cell permeabilization buffer (16 uL of 0.5% Triton X-100) for 10 min at room temperature (293-298 K) before labeling. For mitochondrial membrane potential and mitochondrial measurements, pre-fixed cells were incubated with 50 uL of MitoTracker Red CMXRos (Invitrogen) at a concentration of 250 nM for 30 min before fixation. In the remaining cases, post-fixed cells were labeled by incubation with a multiplexed mixture of primary antibodies in HBSS for 60 min at room temperature (293-298 K) to detect immunoreactivity of c-Jun (1:500), phospho-histone H3 (1:100), phospho-histone H2A.x (1:200), p53 (1:400), alpha-tubulin (1:200) and Hoechst 33342 (2 ug/mL). Cells were labeled for multiplexed imaging on two separate plates: a) Hoechst 33342, MitoTracker Red, phospho-histone H3, and alpha-tubulin, and b) Hoechst 33342, phospho-histone H2A.x, and c-Jun. A final rinse with HBSS (50 uL) was performed before analysis. The primary and secondary antibodies for the proteins were phospho-histone H3 (rabbit anti-phospho-histone H3 and FITC-donkey anti-rabbit IgG), phospho-histone H2A.x (mouse anti-phospho-histone H2A.x and FITC-donkey anti-mouse IgG), c-Jun (rabbit anti-phospho-c-Jun and Cy3-donkey anti-rabbit IgG), p53 (sheep anti-p53 and Cy5-donkey anti-sheep IgG), alpha-tubulin (mouse anti-alpha-tubulin and Cy5-donkey anti-mouse IgG). These antibodies are available as the CellCiphr HepG2 assay kit (Millipore).Digital images of each well were captured using a Cellomics ArrayScan VTI (Thermo Scientific Cellomics) (0.8 NA objective, 0.63x optical coupler, and XF-93 filter set) at 20x magnification. The images were acquired using the autofocus feature of the ArrayScan instrument, which entails the following steps. First, the camera focuses on channel 1 (Hoechst 33342), where nuclei are identified. Second, a Z offset of 1 um is used for capturing mitochondria (MitoTracker Red). […]
On to `CCCN(CC)CC1COC2(CCC(C(C)(C)C)CC2)O1` (stereo not given), for which the call was inactive. Still for that read-out and setting: with `Cn1c(-c2ccccc2)cc(-c2ccccc2)[n+]1C` the entry was “inactive”; with `CCSC(=O)N1CCCCCC1`, “inactive”. Same read-out and setting: then `CC(C)N1C(=O)N(c2ccccc2)CSC1=NC(C)(C)C`, with “inactive”; and `CCN(CC)c1nc(C)cc(OP(=S)(OC)OC)n1`, with “inactive”; and `CC(C)N1C(=O)c2ccccc2NS1(=O)=O`, with “inactive”. Still for that read-out and setting: then `Nc1c(Cl)c(F)nc(OCC(=O)O)c1Cl`, with “inactive”. Consider `CC(C)=CC1C(C(=O)OCc2coc(Cc3ccccc3)c2)C1(C)C` (stereo not given), for which the AC50 was 100 µM (active).

For the compound `CCOc1cc(C(C)(C)C)ccc1C1COC(c2c(F)cccc2F)=N1` (stereo not given), the AC50 was 93.3 µM (active).

As to `Cc1cnc(C2=NC(C)(C(C)C)C(=O)N2)c(C(=O)O)c1` (stereo not given), the compound was classed as inactive. Same read-out and setting: then `Clc1nc(Cl)nc(Nc2ccccc2Cl)n1`, with “inactive”; and `Cc1nc(N(C)C)nc(OC(=O)N(C)C)c1C`, with “inactive”.

Regarding `CC1(C)CCC(=Cc2ccc(Cl)cc2)C1(O)Cn1cncn1` (stereo not given), the compound was classed as inactive. Same read-out and setting: with `COC(=O)c1c(C(F)F)nc(C(F)(F)F)c(C2=NCCS2)c1CC(C)C` the entry was “inactive”.

As to `COCC(C)N(C(=O)CCl)c1c(C)csc1C` (stereo not given), the outcome was inactive.

On to `N#Cc1c(Cl)cccc1Cl`, for which the call was inactive. As for `CC(C)Nc1nc(Cl)nc(NC(C)C)n1`, the AC50 was 110 µM (active). For the compound `COc1ccc(-c2ccccc2)cc1NNC(=O)OC(C)C`, the call was inactive. Consider `CC(C)C1(C)N=C(c2ncccc2C(=O)O)NC1=O` (stereo not given), for which the outcome was inactive. Still for that read-out and setting: then `CC1(C)C(C=C(Cl)Cl)C1C(=O)OC(C#N)c1cccc(Oc2ccccc2)c1` (stereo not given), with “inactive”; and `CS(=O)(=O)c1ccc(C(=O)C2C(=O)CCCC2=O)c([N+](=O)[O-])c1`, with “inactive”; and `COP(=S)(OC)SCn1nnc2ccccc2c1=O`, with “inactive”. Take `C=C(C)CN(CC)c1c([N+](=O)[O-])cc(C(F)(F)F)cc1[N+](=O)[O-]`: the compound was classed as inactive. For `CO/N=C(/C1=NOCCO1)c1ccccc1Oc1ncnc(Oc2ccccc2Cl)c1F`, the AC50 was 0.309 µM (active). On to `COP(=O)(OC)O/C(C)=C/C(=O)N(C)C`, for which the call was inactive. Regarding `Cc1cc(C)nc(Nc2ccccc2)n1`, the AC50 was 75.7 µM (active). Consider `CCCC(=NOCC)C1=C(O)CC(CC(C)SCC)CC1=O` (stereo not given), for which the compound was classed as inactive. On the same count and under the same terms, then `CCOC(=O)C(C)OC(=O)c1cc(Oc2ccc(C(F)(F)F)cc2Cl)ccc1[N+](=O)[O-]` (stereo not given), with “inactive”.

As to `Cc1ccc(N=CN(C)C=Nc2ccc(C)cc2C)c(C)c1`, the concentration at half-maximal activity (AC50) is 44.7 µM (active). On the same count and under the same terms, then `O=C(Nc1ccccc1-c1ccc(Cl)cc1)c1cccnc1Cl`, with 66.8 µM (active).

Turning to `O=C1C2CC=CCC2C(=O)N1SC(Cl)(Cl)Cl` (stereo not given), the compound was called inactive. Same read-out and setting: then `OC(c1ccc(Cl)cc1)(c1ccc(Cl)cc1)C(Cl)(Cl)Cl`, with “inactive”.

Take `CC1(C)CON(Cc2ccccc2Cl)C1=O`: the compound was classed as inactive. For the compound `N#Cc1c[nH]cc1-c1cccc2c1OC(F)(F)O2`, the AC50 was 53.6 µM (active). As to `Clc1cccc(C(Cl)(Cl)Cl)n1`, the result was inactive. On the same count and under the same terms, with `CN/C(=N\[N+](=O)[O-])NCc1cnc(Cl)s1` the entry was “inactive”.

For the compound `O=c1n(Cl)c(=O)n(Cl)c(=O)n1Cl`, the result was inactive. For the compound `COCc1cnc(C2=NC(C)(C(C)C)C(=O)N2)c(C(=O)O)c1` (stereo not given), the call was inactive. The same measure, in the same setting: then `CC(C)(C)C(=O)C(Oc1ccc(Cl)cc1)n1cncn1` (stereo not given), with “inactive”; and `CCOP(=O)(OCC)Oc1nc(Cl)c(Cl)cc1Cl`, with “inactive”.
